The supplement of paper PMC3334620
The full ranking holds about 33,000 sequences; the median of “E-score (-0.5 to 0.5)” is about -0.012, and the highest 2% start at about 0.27. For the sample, the highest values were picked, then their nearest neighbours and some sequences at random.

molecular target: T1, Vhr1 (UniProt P40522); test: PBM E-score (8-mer binding enrichment) (E-score (-0.5 to 0.5)); higher = stronger / more preferred TF binding; conditions: protein concentration: 200 nM; construct: GST-full length
T1 sequence: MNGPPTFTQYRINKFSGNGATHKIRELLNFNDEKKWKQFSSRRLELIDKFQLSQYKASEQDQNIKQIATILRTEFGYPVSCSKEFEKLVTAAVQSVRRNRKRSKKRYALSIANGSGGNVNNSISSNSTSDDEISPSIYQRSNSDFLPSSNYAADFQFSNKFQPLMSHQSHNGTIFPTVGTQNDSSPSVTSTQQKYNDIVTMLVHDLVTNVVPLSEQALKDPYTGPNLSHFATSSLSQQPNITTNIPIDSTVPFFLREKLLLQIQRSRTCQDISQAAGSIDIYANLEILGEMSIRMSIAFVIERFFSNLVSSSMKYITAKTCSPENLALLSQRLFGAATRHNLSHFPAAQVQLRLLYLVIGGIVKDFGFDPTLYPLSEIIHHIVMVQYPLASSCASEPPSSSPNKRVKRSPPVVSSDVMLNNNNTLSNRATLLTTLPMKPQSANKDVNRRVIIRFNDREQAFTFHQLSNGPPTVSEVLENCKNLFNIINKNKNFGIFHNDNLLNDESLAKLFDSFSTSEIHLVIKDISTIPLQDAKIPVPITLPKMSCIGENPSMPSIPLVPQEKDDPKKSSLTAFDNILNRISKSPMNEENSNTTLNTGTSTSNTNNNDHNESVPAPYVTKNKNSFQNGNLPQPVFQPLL
Description: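 Universal 'all 10-mer' protein binding microarrays (Agilent AMADID 015681) probed with GST-tagged S. cerevisiae TFs (full-length or DBD) made by in vitro transcription/translation (PURExpress), about 100-200 nM. Bound TF was detected with fluorescent anti-GST. Each ungapped 8-mer (which stands for itself and its reverse complement) is scored by the PBM enrichment score (E-score), a modified Wilcoxon-Mann-Whitney statistic from -0.5 to +0.5, computed with the Universal PBM Analysis Suite. Scale: above 0.35 generally sequence-specific binding.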

Row | Sequence | PBM E-score
1 | CAGAGTCC | 0.0441
2 | ATTCATGG | 0.21
3 | AACATCTA | -0.152
4 | CAATTCTG | -0.077
5 | GCTACTCC | -0.145
6 | CAAGTGAC | -0.00136
7 | ATGTGTCA | 0.143
8 | CGAAGTGC | -0.107
9 | ACCACATG | 0.262
10 | ATGATTAC | 0.391
11 | CAGTCAAA | -0.0678
12 | ATGGCTCG | 0.231
13 | GTTCATTA | -0.0167
14 | CCCAATAG | -0.0738
15 | GGCCAGGA | -0.105
16 | ATTGCCCA | -0.113
17 | CTATAGGC | -0.243
18 | ACACACAG | 0.353
19 | GCGAGACC | -0.049
20 | GGTCATCA | 0.136
21 | CATGTCTC | 0.294
22 | GACTATAC | 0.322
23 | TACCAAGA | 0.0906
24 | CAGACTCG | 0.0994
25 | CGACTCAA | 0.386

Row | Sequence | PBM E-score
26 | AGTTTTTC | -0.152
27 | CGTGACGC | -0.144
28 | CGTAGTAA | -0.095
29 | AGTCGAGA | 0.0118
30 | CAGAGAGG | -0.086
31 | CAGTCAGA | 0.224
32 | ATAATACC | 0.212
33 | AGACTTGC | -0.249
34 | ACTATCAT | 0.251
35 | CACTACCA | 0.208
36 | ACTCACCT | 0.244
37 | AATGATTA | 0.304
38 | GTCACCGA | 0.256
39 | CGTCAGGA | -0.0893
40 | GCAGCAAC | 0.126
41 | GGTCGACA | -0.0223
42 | CCATTCGC | 0.109
43 | ACTCACAC | 0.39
44 | GCTCACAC | 0.148
45 | AAGATTAC | -0.0671
46 | CATGGCTC | 0.28
47 | CGAAAGCA | -0.046
48 | ACCTGACT | 0.374
49 | CCATTCGA | -0.172
50 | ACTCTCAT | 0.027

Row | Sequence | PBM E-score
51 | CGTCGACC | -0.00578
52 | AAACCAGT | 0.0233
53 | CTTCATTC | -0.0777
54 | ACACAGCA | 0.286
55 | CCAATGAA | -0.18
56 | GGTCGGCA | -0.138
57 | CGAGTCAG | 0.429
58 | ATGACCCC | 0.211
59 | AATTAGTC | 0.29
60 | GATTATAC | 0.213
61 | ATGAGTAC | 0.347
62 | ACGTGATG | 0.00697
63 | GCAGGCCA | 0.117
64 | AAAGTCGC | 0.137
65 | GTTGAAAC | -0.0891
66 | CACACTCG | 0.224
67 | ATAATCAA | 0.0618
68 | ATTCTTAC | -0.00122
69 | GCTCAGTA | -0.0102
70 | CAACTCCG | -0.0132
71 | CTATCGGA | -0.237
72 | AACAGCCG | -0.0956
73 | ACTCTTAC | 0.163
74 | CCCGCTAG | -0.249
75 | ATGGTTCA | 0.366

Row | Sequence | PBM E-score
76 | CTATATCC | -0.00727
77 | CTGATTTC | -0.00794
78 | CAACCTCC | 0.0131
79 | CAAGCAAG | -0.0582
80 | AACGCGTC | -0.137
81 | GGGTCAGA | -0.0746
82 | CGTGACAA | -0.0207
83 | AAAGAATG | 0.0281
84 | CCTCGGCC | 0.00422
85 | ACATAGTC | 0.272
86 | ATCAATGC | 0.0623
87 | ACGGGAGG | -0.13
88 | CGAATCAA | 0.127
89 | AAGAATGG | -0.12
90 | ATGGGCTG | 0.198
91 | GCCCCACC | 0.265
92 | TCATAACA | 0.272
93 | AAAGTCAC | 0.246
94 | ATCACACG | 0.102
95 | ACTACTAC | 0.232
96 | ACGACAAA | 0.092
97 | ATAGCAAG | 0.161
98 | ACATCCCG | 0.231
99 | CGTACTAA | 0.153
100 | CATGAGCA | 0.125

Row | Sequence | PBM E-score
101 | GCGAGTCC | 0.22
102 | AGACTCAA | 0.214
103 | AGCTAAAG | -0.21
104 | CTATGATC | 0.112
105 | GCCATGCC | 0.00234
106 | CATAGAAA | 0.102
107 | CGGCAGCC | 0.282
108 | CACGAATA | 0.066
109 | ACCCAGCT | 0.0775
110 | AACTACAC | 0.0739
111 | CCTGAGCC | 0.115
112 | CCCGCCGA | 0.00185
113 | CCTCATGA | 0.0599
114 | TAATCATA | 0.314
115 | CGATGGGA | -0.0641
116 | AGTAGTTG | 0.29
117 | GCTCCGAC | 0.0683
118 | ACTATGAT | 0.351
119 | ACTATGTC | 0.091
120 | TCAAGTCA | 0.111
121 | CCCGTCGG | 0.065
122 | CCGTGTTC | 0.271
123 | CCTAGTAC | 0.0265
124 | GAGCACTA | 0.0167
125 | ACAATATA | 0.221

Row | Sequence | PBM E-score
126 | ATTTTGCC | -0.15
127 | GACTATGA | 0.289
128 | ATTCATCG | 0.121
129 | TAACAGAA | -0.069
130 | CACGGTGA | 0.106
131 | ATGATTTA | 0.295
132 | CAAGTCAC | 0.284
133 | ACCTCGAC | -0.00505
134 | TAGAAGGA | -0.332
135 | TCAGTCAA | 0.114
136 | GGAATTCC | -0.279
137 | CGAGACTC | 0.309
138 | AGTCAACC | 0.373
139 | TACTCGGA | 0.126
140 | GACCACGC | 0.148
141 | ATGACTGG | 0.298
142 | ATTGGCCG | -0.13
143 | GAATTTGC | -0.0954
144 | AACTAAAT | -0.0313
145 | CACCCTCA | 0.0412
146 | GAGGTGTA | -0.038
147 | CTATGGCA | -0.132
148 | AGTCGCGG | 0.351
149 | ATAGTCGC | 0.243
150 | CTTGCCCA | -0.177

Row | Sequence | PBM E-score
151 | CTCCGGAC | 0.0766
152 | CCGAGTCA | 0.451
153 | CACTAGAC | 0.0875
154 | GGCTGCCA | 0.181
155 | AGGAATCA | 0.28
156 | ACCATGGG | 0.108
157 | CGCCAAGA | -0.0615
158 | GATACATC | 0.224
159 | ACCCATGC | 0.273
160 | GCGCGAAC | 0.0578
161 | AATAGGCA | 0.0547
162 | ACTCAGGC | 0.259
163 | CCAGCATA | 0.0195
164 | ATGTAGTG | 0.114
165 | AACGAGTC | 0.278
166 | AAGTGTGA | 0.0182
167 | CATCATGC | 0.201
168 | TATGGAGA | -0.137
169 | CGAAACCC | -0.0543
170 | TCTCATCA | -0.131
171 | ATAGCGCC | 0.0931
172 | CAATCATG | 0.289
173 | GCGCGCGA | 0.185
174 | GTAGGTAA | -0.114
175 | AATGATTG | 0.199
